According to PubChem BioAssay AID1347147 (National Center for Advancing Translational Sciences (NCATS), 2019):
Inconclusive results are not listed. The source made the active and inactive calls. The call rests on the fitted dose curve; in most records, active means well fitted inhibition curve with a large enough effect; inconclusive means small, poorly fitted or top-dose-only effect; inactive means no such curve, though single readings can be large or run the other way.

biological target: N-terminal Xaa-Pro-Lys N-methyltransferase 1 (Homo sapiens) (UniProt Q9BV86); assay: qHTS Assay for Inhibitors of N-terminal methyltransferase 1 (NTMT1): MTaseGlo Confirmatory Screen, Round 2; conditions: NTMT1 enzyme, MTase-Glo SAH luminescence; series mostly up to 57.4 µM
Summary of the method: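 NTMT1 (125 nM) with 100 µM SAM was preincubated ~15 min with compound, then 1 µM SPKRIA peptide was added for 30 min at RT. SAH was detected by MTase-Glo luminescence, normalized to no-enzyme and DMSO controls, and fitted to a 4-parameter Hill equation.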
Potency means the concentration at half of the fitted maximal effect.

Sequence of N-terminal Xaa-Pro-Lys N-methyltransferase 1 (Homo sapiens) (Q9BV86 whole entry, looked up): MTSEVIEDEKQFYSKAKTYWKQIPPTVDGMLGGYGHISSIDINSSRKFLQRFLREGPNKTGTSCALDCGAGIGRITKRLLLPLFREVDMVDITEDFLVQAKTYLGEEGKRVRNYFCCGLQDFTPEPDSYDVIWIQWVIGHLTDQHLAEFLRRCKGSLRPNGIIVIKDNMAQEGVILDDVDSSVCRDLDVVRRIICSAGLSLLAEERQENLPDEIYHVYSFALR

Potency, active:
OC[C@H]1O[C@@H](n2cnc3cncnc32)[C@H](O)[C@@H]1O 5.62 µM
O=C1c2c(O)ccc(O)c2C(=O)c2c(NCCNCCO)ccc(NCCNCCO)c21 31.6 µM
N#C/C(=C\c1ccc(O)c(O)c1)C(=O)NCCCNC(=O)/C(C#N)=C/c1ccc(O)c(O)c1 7.94 µM
CC[n+]1c(/C=C/C=C2/N(C)c3ccccc3C2(C)C)sc2ccccc21 14.1 µM
C[C@H](Cc1ccc(O)c(O)c1)[C@@H](C)Cc1ccc(O)c(O)c1 15.8 µM
CN=c1nc(-c2ccccc2)n(-c2ccccc2)s1 1 µM

Potency, inactive:
Nc1[nH]c(=O)nc2c1ncn2C1OC(CO)C(O)C1O (stereo not drawn)
O=C(Nc1ccc([N+](=O)[O-])cc1Cl)c1cc(Cl)ccc1O
CC1=C(\C=C/C(C)=C/C=C\C(C)=C\C(=O)O)C(C)(C)CCC1
Cc1ccccc1CNc1ncnc2c1ncn2[C@@H]1O[C@H](CO)[C@@H](O)[C@H]1O
NS(=O)(=O)c1cccc2c1c([N+](=O)[O-])cc1nc(O)c(O)nc12
COC(=O)[C@H]1[C@H]2C[C@H]3c4[nH]c5ccccc5c4CCN3C[C@H]2CC[C@@H]1O
C=CCN1CCc2cc(O)c(O)cc2[C@H](c2ccccc2)C1
Nc1ncnc2c1ncn2[C@@H]1O[C@H](COP(=O)(O)OP(=O)(O)OC[C@H]2OC(O)[C@H](O)[C@@H]2O)[C@@H](O)[C@H]1O (stereo partly drawn)
CSc1ccc(C(=O)c2[nH]c(=O)[nH]c2C)cc1
CN(C)C(=O)/N=N/C(=O)N(C)C
O=c1cc(-c2ccccc2)oc2c(O)c(O)ccc12
O=c1[nH]c(=S)[nH]c(-c2ccccc2)c1Cc1c(O)ccc2ccccc12
CN(C)CCCN1c2ccccc2Sc2ccccc21
CCN1C(=O)C=CC1=O
O=[N+]([O-])c1ccc(CNc2nc(NCc3cccc(C(F)(F)F)c3)nc3nc[nH]c23)cc1
C=CCN1CCc2c(cc(O)c(O)c2Cl)C(c2ccccc2)C1 (stereo not drawn)
C/C(=C\CNc1ncnc2c1ncn2[C@@H]1O[C@H](CO)[C@@H](O)[C@H]1O)CO
C[C@](Cc1ccc(O)c(O)c1)(NN)C(=O)O
CC(C)COCC(CN(Cc1ccccc1)c1ccccc1)N1CCCC1 (stereo not drawn)
OCC1OC(n2cnc3c(NO)ncnc32)C(O)C1O (stereo not drawn)
O=S(=O)(c1cccc2c(Cl)cccc12)N1CCCNCC1
CC(=O)c1ccc2c(c1)N(CCCN(C)C)c1ccccc1S2
CN1CCN(CCCN2c3ccccc3Sc3ccc(Cl)cc32)CC1
Nc1nc(Cl)nc2c1ncn2[C@@H]1O[C@H](CO)[C@@H](O)[C@@H]1F
C[C@H](NC(=O)/C(C#N)=C/c1ccc(O)c(O)c1)c1ccccc1
OCC1OC(n2cnc3c(=S)nc[nH]c32)C(O)C1O (stereo not drawn)
CC(C)NC[C@H](O)c1ccc(O)c(O)c1
COc1ccccc1N1CCN(CCN2C(=O)CC3(CCCC3)CC2=O)CC1
CCCCCCCCCCCCCCCCCC(=O)OC(CC(=O)O)C[N+](C)(C)C (stereo not drawn)
O=C(O)Cc1ccc(O)c(O)c1
CCn1nc(C(=O)O)c(=O)c2cc3c(cc21)OCO3
N=c1c[n+](N2CCOCC2)[n-]o1
